Assay outcomes deposited in PubChem BioAssay by several laboratories.
Shown are actives, neighbours in structure and some others; about 1.3% of the full set was active somewhere.
PfHsp40 yeast – compounds rescuing yeast from Plasmodium falciparum HSP40 toxicity; S. cerevisiae expressing PfHsp40, growth rescue, ATP luminescence; growth rescue, % at 12.5 µM; 340,000 tested, 0.68% active; in the data active means growth rescue above about 28%, passing the limit was not always enough;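 further: yeast W303a lacking pdr1 and pdr3 grown in galactose medium; growth measured after three days at 30 °C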
Sa RN4220 lethal – S. aureus RN4220 growth inhibition; OD600, 16 h; inhibition, % (test concentration not listed); 330,000 tested, 0.33% active; AID 1259311; in the data active means inhibition above about 85%;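 further: plate controls were untreated cells for no effect and reference antibiotic for full effect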
MazF activator – activators of E. coli MazEF toxin-antitoxin RNase; P0AE70; AID 504720; FAM/BHQ RNA-DNA oligo cleavage fluorescence, 5 h; 350,000 tested, 0.32% active; activation, % at 20 µM; in the data active means activation above about 50%
Target sequence (P0AE70 whole entry, looked up): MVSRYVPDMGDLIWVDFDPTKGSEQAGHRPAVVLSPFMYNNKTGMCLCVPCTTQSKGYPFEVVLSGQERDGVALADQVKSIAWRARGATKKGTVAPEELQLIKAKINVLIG
TcdB inh – TcdB glycohydrolase inhibition; 350,000 tested, 0.24% active; inhibition, % at 9.99 µM; TcdB glycohydrolase enzymatic assay, plate reader; in the data active means inhibition above about 10%
Mtb hypoxia inh – inhibitors of hypoxia-regulated fluorescent reporter in Mycobacterium tuberculosis; M. tuberculosis hypoxia-regulated fluorescent reporter, fluorescence; fluorescence inhibition, % (test concentration not listed); 300,000 tested, 0.1% active; in the data active means fluorescence inhibition mostly above about 23%, no sharp cut-off; inactive means mostly below about 17%
ugtP null kill – compounds lethal to S. aureus RN4220 ugtP deletion mutant | OD600 growth, 16 h | growth inhibition, % (test concentration not listed) | 330,000 tested, 0.54% active | AID 1259309; in the data active means growth inhibition above about 68%;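 further: plate controls were untreated wells for no effect and antibiotic for full effect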
The depositor's hits bear a star.

Screening Cc1nn(CCOc2ccccc2)c(=O)n1-c1ccc(Cl)cc1 returned PfHsp40 yeast 0, Sa RN4220 lethal 4, MazF activator 8, TcdB inh 15*, Mtb hypoxia inh -2 and ugtP null kill 0.
`CC(=O)n1c(C=Nc2ccc(Cl)cc2)c(O)c2ccccc21` gave PfHsp40 yeast 0, Sa RN4220 lethal 4, MazF activator active, TcdB inh 1, Mtb hypoxia inh -1 and ugtP null kill 3.
For COc1ccccc1NC(=O)N[C@@H]1CC[C@@H](CCNS(=O)(=O)c2ccc(F)cc2)O[C@@H]1CO the results were TcdB inh 0.
For CCCOc1ccc(N2C(=O)CC(N3CCOCC3)C2=O)cc1 (configuration not stated) the results were PfHsp40 yeast 2, Sa RN4220 lethal 2, MazF activator 0, Mtb hypoxia inh 5 and ugtP null kill -6.
For COc1ccc(NC(c2ccccc2)c2ccncc2)cc1 (configuration not stated) the results were PfHsp40 yeast 1, Sa RN4220 lethal 3, MazF activator -3, TcdB inh 16*, Mtb hypoxia inh -7 and ugtP null kill 4.
`CC(=NNc1nccnc1Cl)c1ccc(O)c(C)c1` gave Sa RN4220 lethal 0, Mtb hypoxia inh -3 and ugtP null kill -19.
`Cc1cc(C)c(Nc2cc(S(=O)(=O)O)c(N)c3c2C(=O)c2ccccc2C3=O)c(C)c1` gave PfHsp40 yeast 71*, Sa RN4220 lethal -20, MazF activator -3, Mtb hypoxia inh 17 and ugtP null kill 28.
`COC(=O)/C=C1\C(=O)N(c2nc3ccccc3s2)C(=S)N1c1ccc(F)cc1` gave PfHsp40 yeast -1, Sa RN4220 lethal -3, MazF activator 58*, TcdB inh 1, Mtb hypoxia inh 1 and ugtP null kill -17.
COCC(=O)N1C[C@H](C)[C@@H](OC)CN(C)C(=O)c2ccc(NC(=O)Nc3ccccc3)cc2OC[C@@H]1C was read as TcdB inh -1.
`Clc1ccccc1/C=N/NC1=Nc2cccc3cccc1c23` gave PfHsp40 yeast 0, MazF activator 231* and TcdB inh 3.
`Cc1nc(S(=O)(=O)NC2CCCCC2)c(C#N)c(C)c1Cl` gave PfHsp40 yeast -1, Sa RN4220 lethal 4, MazF activator 2 and ugtP null kill 0.
CC(=O)c1cccc(NC(=O)NC2CCCCCCC2)c1 was read as PfHsp40 yeast -1, Sa RN4220 lethal 2, MazF activator 5, TcdB inh 2, Mtb hypoxia inh 33* and ugtP null kill -4.
Screening CC1=NN(c2ccc(C(=O)O)cc2)C(=O)/C1=C/c1ccc(-c2ccccc2F)o1 returned PfHsp40 yeast -1 and TcdB inh 3.
Screening NC(=O)c1ccc(NCC2CCCO2)c([N+](=O)[O-])c1 (configuration not stated) returned PfHsp40 yeast 0, Sa RN4220 lethal -1, MazF activator -3, TcdB inh 1, Mtb hypoxia inh 16 and ugtP null kill -1.
O=c1[nH]c(-c2ccccc2)nn1-c1ccc(Br)cc1Br was read as PfHsp40 yeast 35*, Sa RN4220 lethal 6, MazF activator 6, TcdB inh -1, Mtb hypoxia inh -1 and ugtP null kill 1.
Screening COc1ccc(NS(=O)(=O)c2ccc(N3CCOCC3)c(N)c2)cc1 returned PfHsp40 yeast 0, Sa RN4220 lethal 5, MazF activator 2, TcdB inh 1, Mtb hypoxia inh 29* and ugtP null kill 10.
Screening COc1ccc(CN(C)C(=O)c2cccc(Oc3ccccc3)c2)c(OC)c1OC returned PfHsp40 yeast 4, Sa RN4220 lethal 7, MazF activator 55*, TcdB inh -1, Mtb hypoxia inh -2 and ugtP null kill 13.
`CN(C/C=C/C#CC(C)(C)C)Cc1cccc2ccccc12` gave PfHsp40 yeast 1, MazF activator -2 and TcdB inh 2.
CC1CCC2[C@@H](C)C(=O)OC3O[C@]4(C)CCC1C32OO4 (some centres not stated) was read as PfHsp40 yeast 110*, Sa RN4220 lethal 2, MazF activator 0, TcdB inh 0, Mtb hypoxia inh 84* and ugtP null kill -3.
`O=C(c1ccc2c(c1)OCO2)N1CC(=O)N2[C@H](CO)[C@@H](c3ccc(C#CC4CCCC4)cc3)[C@@H]2C1` gave TcdB inh 0.
